Inconclusive results are not listed. Where a call stands in place of a potency, no number is given. The source made the active and inactive calls. Calls follow the shape of the dose curve; as a rule, active = well fitted inhibition curve with a large enough effect; inconclusive = small, poorly fitted or top-dose-only effect; inactive = no such curve, though single readings can be large or run the other way.

The nature of this assay: P-glycoprotein substrates identified in KB-3-1 adenocarcinoma cell line, qHTS therapeutic library screen (AID 1346986). Also: nearly all actives have a fitted effect of over 60% in size. Conditions: KB-3-1 parental cells viability, CellTiter-Glo, 72 h; series mostly up to 44.5 µM. The method, then:
The ATP-binding cassette transporters P-glycoprotein (P-gp) is known to limit brain penetration of many chemotherapy drugs. […] We used the CellTiter-Glo viability assay to test library compounds against the parental KB-3-1 human cervical adenocarcinoma cell line and the colchicine-selected sub-line KB-8-5-11 that over-expresses P-gp. KB-8-5-11 cells were also tested in the presence of a P-gp inhibitor (tariquidar) to assess reversability of transporter-mediated resistance. Of the tested compounds, a total of 90 P-gp substrates were identified including 55 newly identified P-gp substrates. Substrates were confirmed using an orthogonal killing assay against HEK-293 cells transfected with P-gp. As exemplars, we confirmed that AT7159 (cyclin-dependent kinase inhibitor); AT9283, (Janus kinase 2/3 inhibitor); ispinesib (kinesin spindle protein inhibitor); gedatolisib (PKI-587, phosphoinositide 3-kinase/mammalian target of rampamycin inhibitor); GSK-690693 (AKT inhibitor); and KW-2478 (heat shock protein 90 inhibitor) were substrates , and direct ATPase stimulation was assessed. ABCG2 was also found to confer high levels of resistance to AT9283, GSK-690693 and gedatolisib, while ispinesib, AT7519 and KW-2478 were weaker substrates.
The HeLa derivative cell line, KB-3-1, and its colchicine-selected, P-gp-overexpressing subline, KB-8-5-11 were maintained in DMEM with 10% FCS and Pen/Strep with glutamine at 37 degree C in 5% CO2. For KB-8-5-11 cells, colchicine was added to the medium at a concentration of 100 ng/mL. HEK-293 cells transfected with empty vector (pcDNA) or vector containing human ABCB1 (MDR-19) or ABCG2 (R-5) have been described previously (Robey, Lin, Qiu, Chan & Bates, 2011) and were maintained in EMEM supplemented with 10% FCS, Pen/Strep and glutamine with 2 mg/ml G418 to select for the expression of the transporter. Cultures were confirmed to be free of mycoplasma infection using the MycoAlert Mycoplasma Detection Kit (Lonza, Walkersville, MD). For the screen, assay medium was identical to culture medium except for KB-8-5-11 where colchicine was excluded from the medium.
All cell lines were plated into 1536-well plates at 500 cells/well in 5 uL media. Compounds were then pinned in dose-response using a 1536-head pin tool (Kalypsis, San Diego, CA) and plates were incubated at 37 degree C in 5% CO2 for an additional 72 h. CellTiter-Glo reagent (Promega) was dispensed into the wells, incubated for 5 min and luminescence was read on a ViewLux instrument (Perkin-Elmer). Cytotoxic compounds were defined as those that yielded a curve class of -1.1, -1.2, -2.1, -2.2, -2.3, or -2.4, a maximum response of >50% and an AC50 of < 10 uM. Cherry-picked hits from screening analysis were tested with both the KB pair of cell lines, and the pcDNA (empty vector control) and MDR-19 (P-gp overexpressing) pair were tested, in the absence and presence of tariquidar.
Turning to `CC1CCC23COC(=O)C2=CC(O)CC3C1(C)CCC1=CC(=O)OC1O` (stereo not given), the Potency result was “inactive”.
As to `CC(/C=C/C1(O)C(C)CC(O)CC1(C)C)OC1OC(CO)C(O)C(O)C1O` (stereo not given), the Potency result was “inactive”.
For the molecule `C[C@@H]1O[C@@H](O[C@H]2[C@H](O)[C@@H](C(=O)O)O[C@@H](O[C@H]3CC[C@@]4(C)C(CC[C@]5(C)C4CC=C4C6CC(C)(C)CC[C@]6(C(=O)O)CC[C@]45C)C3(C)C)[C@@H]2O[C@@H]2O[C@H](CO)[C@@H](O)[C@H](O)[C@H]2O)[C@H](O)[C@H](O)[C@H]1O` (stereo not given in full), the outcome was “inactive [at 9.29 µM]”.
For the molecule `C=C[C@H]1[C@H](O[C@@H]2O[C@H](CO[C@@H]3OC[C@](O)(CO)[C@H]3O)[C@@H](O)[C@H](O)[C@H]2O)OC=C2C(=O)OCC[C@H]21`, the Potency entry is “inactive”.
Take `CC1=CC(=O)CC(C)(C)C1(O)CCC(C)O` (stereo not given): the Potency entry was “inactive”.
With `CCCCS(=O)(=O)Nc1ncnc(OCCOc2ncc(Br)cn2)c1-c1ccc(Br)cc1`, the Potency result is “inactive”.
With `N#CC1C(=O)Nc2scc(-c3ccc(-c4ccccc4O)cc3)c2C1=O` (stereo not given), the Potency result was “inactive”.
Same read-out and setting: next, `CC(=O)NC(C(=O)OC1CCC(C)(C)C2CC=C3C(=O)OCC3(O)C12C)C(C)C` (stereo not given): “inactive”.
Take `CCCCCCc1cccc(NC(=O)[C@H](N)CCP(=O)(O)O)c1`: the outcome was “inactive [at 9.29 µM]”.
`CCC(C)/C=C(C)/C=C/C1=CC2=C(Cl)C(=O)C(C)(OC(C)=O)C(=O)C2=CN1C1CCCCN(C(CCC(N)=O)C(=O)O)C1=O` (stereo not given): the Potency result was “inactive”.
On to `C=CC(C)(C)C12CC3C(=O)NC(Cc4cnc[nH]4)C(=O)N3C1Nc1ccccc12` (stereo not given), for which the Potency entry is “inactive”.
As to `O=C1Nc2ccc(O)cc2O[C@H]1O[C@@H]1O[C@H](CO)[C@@H](O)[C@H](O)[C@H]1O`, the Potency result is “inactive”.
In the case of `CCN[C@@H]1C[C@H](N)[C@@H](O[C@H]2OC(CN)=CC[C@H]2N)[C@H](O)[C@H]1O[C@H]1OC[C@](C)(O)[C@H](NC)[C@H]1O`, the Potency result was “inactive”.
With `C[C@]12CC[C@@H]3c4ccc(O[C@@H]5O[C@H](C(=O)O)[C@@H](O)[C@H](O)[C@H]5O)cc4CC[C@H]3[C@@H]1CCC2=O`, the Potency entry is “inactive”.
Still for that read-out and setting: next, `Cc1cc(N2CCCCC2)nc2ccccc12`: “inactive”; `O=C(CCO[C@@H]1O[C@H](CO)[C@@H](O)[C@H](O)[C@H]1O)c1ccc(O)cc1`: “inactive”.
Regarding `CCOc1ccc(-c2ccc(Cn3c(CC(C)(C)C(=O)O)c(SC(C)(C)C)c4cc(OCc5ccc(C)cn5)ccc43)cc2)cn1`, the Potency result is “inactive”.
Still for that read-out and setting: next, `OCC1=CC[C@@H]2C=CO[C@@H](O[C@@H]3O[C@H](CO)[C@@H](O)[C@H](O)[C@H]3O)[C@H]12`: “inactive”.
In the case of `CC[C@H](/C=C/[C@@H](C)[C@H]1CC[C@H]2[C@@H]3CC=C4C[C@@H](O)CC[C@]4(C)[C@H]3CC[C@]12C)C(C)C`, the outcome was “inactive [at 5.11 µM]”.
As for `CCC(C)(O)C(O)C(=O)OCc1ccc(O[C@@H]2O[C@H](CO)[C@@H](O)[C@H](O)[C@H]2O)cc1` (stereo not given in full), the Potency result is “inactive”.
The same measure, in the same setting: then `O=c1c2cccnc2n(-c2cccc([N+](=O)[O-])c2)c(=O)n1Cc1ccncc1`, with “inactive”.
On to `C/C=C(\C)C(=O)O[C@@H](C)[C@H]1CC[C@]2(O)C3CCC4C[C@@H](OC5CC(OC)C(OC6CC(OC)C(OC7CC(OC)C(OC8OC(C)C(OC9OC(CO)C(O)C(O)C9O)C(OC)C8O)C(C)O7)C(C)O6)C(C)O5)CC[C@]4(C)C3[C@H](O)[C@@H](O)[C@]12C` (stereo not given in full), for which the outcome is “inactive [at 9.29 µM]”.
As for `C=CCc1ccc(O[C@@H]2O[C@H](CO)[C@@H](O)[C@H](O)[C@H]2O)c(OC)c1`, the Potency entry is “inactive”.
Consider `O=C1NC(=Nc2ccccc2F)S/C1=C\c1ccc(C(=O)O)cc1`, for which the Potency entry is “inactive”.
`CC(=O)O[C@H](C[C@@H](C)[C@H]1C(=O)[C@H](O)[C@@]2(C)[C@@H]3CCC4C(C)(C)[C@@H](O[C@@H]5OC[C@H](O)[C@H](O)[C@H]5O)CC[C@@]45C[C@@]35CC[C@]12C)[C@@H]1OC1(C)C` (stereo not given in full): the Potency entry is “inactive”.
Regarding `Nc1nc(CC(=O)Nc2ccc(CCNCC(O)c3ccccc3)cc2)cs1` (stereo not given), the Potency entry is “inactive”.
Still for that read-out and setting: then `COC(=O)[C@H](OC(C)=O)[C@H]1C(C)(C)C(=O)[C@H]2CC3=C4CC(=O)O[C@@H](c5ccoc5)[C@]4(C)CCC3[C@@]1(C)C2=O` (stereo not given in full), with “inactive”.
Turning to `C[C@@H]1O[C@@H](O[C@H]2[C@H](OC(=O)[C@]34CCC(C)(C)C[C@H]3C3=CCC5[C@@]6(C)CC[C@H](O[C@@H]7O[C@H](CO[C@@H]8OC[C@H](O)[C@H](O)[C@H]8O)[C@@H](O)[C@H](O)[C@H]7O)C(C)(C)C6CC[C@@]5(C)[C@]3(C)C[C@H]4O)OC[C@@H](O)[C@@H]2O)[C@H](O)[C@H](O)[C@H]1O[C@@H]1OC[C@H](O)[C@H](O[C@@H]2OC[C@@H](O)[C@H](O)[C@H]2O)[C@H]1O` (stereo not given in full), the outcome was “inactive [at 9.29 µM]”.
Take `CC1=CCC2C(C)(CO)CCCC2(CO)C1CO` (stereo not given): the Potency result was “inactive”.
In the case of `CC(C)c1ccc(CC(=O)N2CCC[C@@H](c3cccc(OC(C)(C)C(=O)O)c3)C2)cc1`, the Potency result was “inactive”.
Consider `C[C@@H]1CC[C@]2(C(=O)O)CC[C@]3(C(=O)O)C(=CCC4[C@@]5(C)CC[C@H](O[C@@H]6O[C@@H](C)[C@H](O[C@@H]7O[C@H](CO)[C@@H](O)[C@H](O)[C@H]7O)[C@@H](O)[C@H]6O)C(C)(C)C5CC[C@]43C)C2[C@H]1C` (stereo not given in full), for which the Potency entry is “inactive”.
For `O=C(C1CC1)N1CC[C@@H](Cc2n[nH]c(=O)n2-c2ccc(-c3ccc4occc4c3)cc2)C1`, the Potency entry is “inactive”.
For `O=C(/C=C/c1ccc(O)cc1)OCC1=C[C@@H](O)[C@@H]2C=CO[C@@H](O[C@@H]3O[C@H](CO)[C@@H](O)[C@H](O)[C@H]3O)[C@H]12`, the Potency result is “inactive”.
With `CC1(C)OC(=O)C(OCC2CC2)=C1c1ccc(S(C)(=O)=O)cc1`, the Potency entry was “inactive”.
As to `CC1OC(OC2C(CO)OC(OCC3OC(OC(=O)C45CCC(C)(C)CC4C4=CCC6C7(C)CCC(OC8OC(C(=O)O)C(O)C(OC9OC(CO)C(O)C(O)C9O)C8O)C(C)(C)C7CCC6(C)C4(C)CC5)C(O)C(O)C3O)C(O)C2O)C(O)C(O)C1O` (stereo not given), the outcome is “inactive [at 9.29 µM]”.
Consider `CCn1cc(C2=NOC(C(=O)Nc3c(C)n(C)n(-c4ccccc4)c3=O)C2)c(C)n1` (stereo not given), for which the Potency result was “inactive”.
For the molecule `COCCN(C)Cc1ccc2nc3sc(C(=O)N(C)C4CCCCC4)cn3c2c1`, the Potency result was “inactive”.
As to `C/C(=C\CCC(C)(O)c1ccc(C)cc1)C(=O)O` (stereo not given), the Potency result was “inactive”.
Consider `CC1(C)C(=O)N2c3ccccc3[C@]3(CC(n4cnc5ccccc5c4=O)C(=O)O3)[C@H]2N1O` (stereo not given in full), for which the Potency result is “inactive”.
On to `Cc1onc(-c2ccccc2)c1C(=O)N[C@@H]1C(=O)N2[C@@H]1SC(C)(C)[C@@H]2C(=O)O`, for which the Potency entry was “inactive”.

These data come from PubChem BioAssay (NCATS).
